# Data taken from PubChem BioAssay (NCATS).
# Inconclusive results are not listed. Activity calls are given as the source filed them. Calls follow the shape of the dose curve; as a rule, active = well fitted cell-killing curve with a large enough effect; inconclusive = small, poorly fitted or top-dose-only effect; inactive = no such curve, though single readings can be large or run the other way.
# Experiment: qHTS of pediatric cancer cell lines to identify multiple opportunities for drug repurposing: Primary screen for Rh41 cells (AID 1347108); also: nearly all actives have a fitted effect of over 70% in size;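 as to activity change, negative = cytotoxic: luminescence drop marks cytotoxic hits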
# Conditions: Rh41 rhabdomyosarcoma viability, CellTiter-Glo luminescence, 48 h; series mostly up to 46 µM; activity change, negative = cytotoxic: at the top concentration
# In short: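 Viability was measured as metabolically active cells after 48 hours of treatment, read by CellTiter-Glo luminescence. Compounds were tested at multiple final concentrations, giving concentration-response curves.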
# Potency is read from the fitted curve at half-maximal effect.
Compound,"activity change, negative = cytotoxic",Potency
CCCCCCC(=O)CCCCCC/C=C/C[C@@H](O)[C@H](O)[C@@](N)(CO)C(=O)O,17.1% [at 16.1 µM] (inactive),
C=CCN1C[C@H](C)N([C@H](c2ccc(C(=O)N(CC)CC)cc2)c2cccc(OC)c2)C[C@H]1C,21.6% (inactive),
CN1C(=O)NC(=O)C(C)(C2=CCCCC2)C1=O (stereo not given),23.6% (inactive),
O=C1c2ccccc2C(=O)c2ccccc21,21.7% [at 16.1 µM] (inactive),
Cc1ncsc1CCCl,28.2% (inactive),
c1ccc(CN2CCNCC2)cc1,-9.61% [at 155 µM] (inactive),
O=P1(N(CCCl)CCCl)NCCCO1 (stereo not given),,inactive
COP(=S)(OC)Oc1ccc(SC)c(C)c1,16.7% (inactive),
CC(=O)OCC1=C(C(=O)O)N2C(=O)[C@@H](N)[C@H]2SC1,22% [at 16.1 µM] (inactive),
ClCCN1CCCC1,27.9% (inactive),
CCCCC/C=C\C/C=C\C/C=C\C/C=C\CCCC(=O)NCC(=O)O,23.5% (inactive),
COc1ccc2c(c1OC)C(=O)O[C@H]2[C@@H]1c2cc3c(cc2CCN1C)OCO3,24.7% (inactive),
Clc1ccccc1N1CCNCC1,21.5% (inactive),
O=C(O)CCCc1ccc(N(CCCl)CCCl)cc1,,inactive
CC(NC(C)(C)C)C(=O)c1cccc(Cl)c1 (stereo not given),,inactive
O=C1OC(CCN2CCCCC2)OC1(c1ccccc1)c1ccccc1 (stereo not given),7.74% (inactive),
C[C@](O)(CS(=O)(=O)c1ccc(F)cc1)C(=O)Nc1ccc(C#N)c(C(F)(F)F)c1,,2.96 µM (active)
COc1cccc2c1C(=O)c1c(O)c3c(c(O)c1C2=O)C[C@@](O)(C(=O)CO)CC3OC1CC(N2CCOC(OC)C2)C(O)C(C)O1 (stereo not given in full),,0.0944 µM (active)
O=C(O)c1ccc(=O)[nH]c1,18.7% (inactive),
CN1CCC(O)(c2ccc(F)cc2)C(C(=O)c2ccc(F)cc2)C1 (stereo not given),12% (inactive),
